High-throughput results: PubChem, several laboratories
MPTP block: inhibitors of mitochondrial permeability transition pore. isolated mouse mitochondria, Ca2+ swelling absorbance, 30 min. 1.4% of 360,000 active. inhibition, % at 10 µM;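 active = inhibition of 50% or more, scaled per plate between neutral and stimulator controls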
FAS TE block: FAS thioesterase (human) inhibition. 0.67% of 360,000 active. recombinant FAS-TE, OMFH fluorogenic substrate, fluorescence endpoint. inhibition, % at 15 µM. AID 602261;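 active = compounds whose normalised, plate-corrected inhibition of enzyme fluorescence in the single-dose primary screen is 50% or more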
Myeloid diff MLP: promotes myeloid progenitor differentiation. AID 624256. 1% of 360,000 active. ER-HoxA9 myeloid progenitors, lysozyme-GFP differentiation, flow cytometry. calls only at 10 µM;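 active = normalized GFP-positive differentiation at or above the plate's own cutoff, the solvent-only control mean plus 3 SD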;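 also: cells exposed to compound for four days before flow analysis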
rCAG RNA binder: binds r(CAG) RNA repeats | r(CAG) RNA repeat, TO-PRO-1 dye displacement fluorescence | inhibition, % at 3 µM | 1.3% of 370,000 active | AID 651821;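 active = inhibition above the plate cutoff, the mean of all test compounds on that plate plus 3 SD, cut at about 35% in these data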;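 also: higher means more dye released from RNA so lower well fluorescence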
NR3A LBD binder: NR3A (human) ligand-binding domain modulation; Tm shift relative to glycine control, % at 25 µM; 2.5% of 340,000 active; NR3A LBD differential scanning fluorimetry, Tm shift; 0% = protein alone, 100% = glycine-bound protein; AID 1259313;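 active = melting temperature shift of at least 10% of the positive control shift, at one fixed dose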
Numbers stand for hits. Hits are enriched below; roughly 5.7% of the tested compounds scored in any of these assays.

Results for CC(=O)Nc1ccccc1N(CC(O)Cn1c2ccccc2c2ccccc21)S(=O)(=O)c1ccc(C)cc1 (stereo not given) ?
MPTP block: inactive; FAS TE block: inactive; Myeloid diff MLP: inactive; rCAG RNA binder: inactive; NR3A LBD binder: 13

What do the screens show for `C[C@@H]1CN([C@H](C)CO)C(=O)c2cc(NC(=O)Nc3ccccc3)ccc2O[C@@H](C)CCCCO[C@H]1CN(C)S(C)(=O)=O`?
rCAG RNA binder: inactive

How did Cc1ccc(-c2cc(-c3nnc(SCC(=O)N4c5ccccc5Sc5ccccc54)n3N)[nH]n2)cc1 do in these assays?
rCAG RNA binder: inactive

How did C[C@@H]1CN([C@H](C)CO)C(=O)c2cc(NS(=O)(=O)c3ccc(F)cc3)ccc2O[C@@H]1CN(C)Cc1ccc(Cl)c(Cl)c1 do in these assays?
MPTP block: inactive; FAS TE block: inactive; Myeloid diff MLP: inactive; rCAG RNA binder: inactive; NR3A LBD binder: 13

How did CCOC(=O)C[C@H]1c2ccccc2S(=O)(=O)N1Cc1ccc(Cl)cc1 do in these assays?
MPTP block: inactive; FAS TE block: inactive; Myeloid diff MLP: inactive; rCAG RNA binder: inactive; NR3A LBD binder: 13

Results for CN(C)c1ccc(-c2sc(Nc3ccccc3)n[n+]2-c2ccc(F)cc2)cc1 ?
MPTP block: inactive; FAS TE block: inactive; Myeloid diff MLP: inactive; rCAG RNA binder: inactive; NR3A LBD binder: inactive

How did CN(C)C(=O)N1CCN(C(=O)[C@H]2O[C@@H](n3ccc(N)nc3=O)[C@H](O)[C@@H]2O)CC1 do in these assays?
rCAG RNA binder: inactive

What do the screens show for `CCN1CCc2nc(N)oc2CC1`?
MPTP block: inactive; FAS TE block: inactive; Myeloid diff MLP: inactive; rCAG RNA binder: inactive; NR3A LBD binder: inactive

What do the screens show for `O=C(Nc1sc2c(c1C(=O)O)CCCC2)c1ccc(F)cc1`?
MPTP block: inactive; FAS TE block: inactive; Myeloid diff MLP: inactive; rCAG RNA binder: inactive; NR3A LBD binder: inactive

Results for Cc1cc(F)ccc1S(=O)(=O)Nc1nc2ccccc2nc1Cl ?
MPTP block: inactive; FAS TE block: inactive; Myeloid diff MLP: inactive; rCAG RNA binder: inactive; NR3A LBD binder: inactive

How did CSc1nsc2nc(=O)c(/C=C3\C=Nc4ccccc43)c(N)n12 do in these assays?
MPTP block: inactive; FAS TE block: inactive; Myeloid diff MLP: inactive; rCAG RNA binder: inactive; NR3A LBD binder: 22

How did CC(C)C(=O)NC(=S)/C=C1/N(C)c2ccccc2C1(C)C do in these assays?
MPTP block: inactive; FAS TE block: inactive; Myeloid diff MLP: active; rCAG RNA binder: inactive; NR3A LBD binder: inactive

What do the screens show for `CC(C)CN1C(=O)C[C@@]2(C(=O)N(C)c3ccc(NS(=O)(=O)C4CCCCC4)cc32)C1c1ccccc1` (stereo not given in full)?
rCAG RNA binder: inactive

Results for COc1ccc(N/N=C(/C)c2cnnc(-c3ccccc3)n2)cc1 ?
MPTP block: inactive; FAS TE block: inactive; Myeloid diff MLP: inactive; rCAG RNA binder: inactive; NR3A LBD binder: 13

Results for Cc1ccsc1C(=O)NNC(=O)c1ccncc1 ?
MPTP block: inactive; FAS TE block: inactive; Myeloid diff MLP: inactive; rCAG RNA binder: inactive; NR3A LBD binder: inactive

What do the screens show for `O=C(COc1ccccc1[N+](=O)[O-])Nc1ccccc1N1CCCC1`?
MPTP block: inactive; FAS TE block: inactive; Myeloid diff MLP: inactive; rCAG RNA binder: inactive; NR3A LBD binder: 15.7

How did O=C1COc2ccc(S(=O)(=O)N3CCN(c4ccccc4F)CC3)cc2N1 do in these assays?
MPTP block: inactive; FAS TE block: inactive; Myeloid diff MLP: inactive; rCAG RNA binder: inactive; NR3A LBD binder: 12

How did NC(=O)N/N=C/c1c(Sc2nnnn2-c2ccccc2)nc2ccccn2c1=O do in these assays?
MPTP block: inactive; FAS TE block: inactive; Myeloid diff MLP: inactive; rCAG RNA binder: inactive; NR3A LBD binder: 29

How did CN1[C@@H](Cc2ccccc2)COc2cccc(N3CCSCC3)c2S1(=O)=O do in these assays?
rCAG RNA binder: inactive

How did Cc1ccc(-c2ccc([C@H]3[C@H]4C=CC[C@@H](C)[C@@H]4C(=O)N3Cc3ccccc3)c(F)c2)cc1 do in these assays?
MPTP block: inactive; FAS TE block: inactive; Myeloid diff MLP: inactive; rCAG RNA binder: inactive; NR3A LBD binder: 13

Results for CC1CCN(c2nc3ccc(C(=O)NCCCN4CCCCC4C)cc3s2)CC1 (stereo not given) ?
MPTP block: inactive; FAS TE block: inactive; Myeloid diff MLP: inactive; rCAG RNA binder: inactive; NR3A LBD binder: inactive

How did COc1ccc(/C=N\NC(=O)c2cc(OCC(F)(F)F)ccc2OCC(F)(F)F)cc1 do in these assays?
MPTP block: inactive; FAS TE block: inactive; Myeloid diff MLP: inactive; rCAG RNA binder: inactive; NR3A LBD binder: inactive

How did CCN(c1ccc(OC)cc1)S(=O)(=O)c1ccc2c(c1)CC(C)N2C(=O)C1CC1 (stereo not given) do in these assays?
MPTP block: inactive; FAS TE block: inactive; Myeloid diff MLP: inactive; rCAG RNA binder: inactive; NR3A LBD binder: inactive

How did C[C@H](CO)N1C[C@H](C)[C@@H](CN(C)Cc2ccc(Cl)c(Cl)c2)Oc2c(NC(=O)CCC(F)(F)F)cccc2C1=O do in these assays?
MPTP block: inactive; FAS TE block: inactive; Myeloid diff MLP: inactive; rCAG RNA binder: inactive; NR3A LBD binder: inactive
